According to the supplement of paper PMC11732987, “Enantioselective OTUD7B fragment discovery through chemoproteomics screening and high-throughput optimisation” (Communications Chemistry, 2025):

Legend:
Assay in all cases: log2 ratio of Biotin-Ahx-Ub-VS probe labelling (fragment/DMSO); higher = less target engagement (more negative = stronger competition), active = hit call of the paper (q ≤ 0.05, log2 ratio ≤ -1)
Conditions in all cases: compound concentration: 200 uM; treatment time: 3 h
[1] = biological target: T1, USP42 (UniProt Q9H9J4)
T1 sequence (whole entry): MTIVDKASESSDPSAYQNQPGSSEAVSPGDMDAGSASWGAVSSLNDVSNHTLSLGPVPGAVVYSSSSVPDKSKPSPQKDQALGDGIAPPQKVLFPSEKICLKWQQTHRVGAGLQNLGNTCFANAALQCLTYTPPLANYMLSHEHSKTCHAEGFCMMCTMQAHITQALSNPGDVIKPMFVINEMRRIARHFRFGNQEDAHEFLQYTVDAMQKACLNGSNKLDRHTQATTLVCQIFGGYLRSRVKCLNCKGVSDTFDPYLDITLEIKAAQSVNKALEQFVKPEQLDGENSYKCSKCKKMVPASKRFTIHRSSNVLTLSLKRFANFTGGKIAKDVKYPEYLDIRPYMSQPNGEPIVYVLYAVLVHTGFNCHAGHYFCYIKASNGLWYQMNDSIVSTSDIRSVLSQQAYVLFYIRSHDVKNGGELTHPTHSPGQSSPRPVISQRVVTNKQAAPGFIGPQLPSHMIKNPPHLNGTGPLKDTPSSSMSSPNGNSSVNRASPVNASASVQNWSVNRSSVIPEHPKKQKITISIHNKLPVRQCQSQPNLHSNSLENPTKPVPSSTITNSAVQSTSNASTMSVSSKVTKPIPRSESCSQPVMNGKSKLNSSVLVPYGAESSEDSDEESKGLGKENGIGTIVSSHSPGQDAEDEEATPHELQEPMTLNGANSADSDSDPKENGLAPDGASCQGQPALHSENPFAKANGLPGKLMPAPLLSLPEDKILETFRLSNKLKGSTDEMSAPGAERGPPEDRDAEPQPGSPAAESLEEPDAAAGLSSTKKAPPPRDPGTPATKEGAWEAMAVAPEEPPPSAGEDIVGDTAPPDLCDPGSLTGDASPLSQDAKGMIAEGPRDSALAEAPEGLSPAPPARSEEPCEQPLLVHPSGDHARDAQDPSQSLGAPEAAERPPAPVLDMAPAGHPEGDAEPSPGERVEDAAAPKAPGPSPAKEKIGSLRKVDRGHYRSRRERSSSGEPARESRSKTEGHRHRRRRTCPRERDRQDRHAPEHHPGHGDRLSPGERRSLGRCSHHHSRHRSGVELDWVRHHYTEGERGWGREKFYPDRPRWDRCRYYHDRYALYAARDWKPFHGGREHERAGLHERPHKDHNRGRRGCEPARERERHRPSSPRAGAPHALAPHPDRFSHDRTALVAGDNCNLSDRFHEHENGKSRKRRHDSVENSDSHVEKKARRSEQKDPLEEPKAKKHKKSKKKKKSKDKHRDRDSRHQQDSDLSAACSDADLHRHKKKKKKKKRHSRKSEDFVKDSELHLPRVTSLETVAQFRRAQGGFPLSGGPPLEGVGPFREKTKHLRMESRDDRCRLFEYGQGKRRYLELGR
How it was run: (§1)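 Average log2 ratios of fragment over vehicle were obtained by unpaired t-test from global-median-normalised Spectronaut label-free quantities. Proteins with ≥2 unique peptides were included. HEK293T lysate (495 µg per sample) was treated in triplicate with fragment at 200 µM or vehicle for 3 h, then with Biotin-Ahx-Ub-VS at 0.5 µM final for 1 h, and labelled DUBs were NeutrAvidin-enriched and run by diaPASEF LC-MS/MS.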

[2] = biological target: USP46 (UniProt P62068)
Sequence of USP46 (P62068 whole entry): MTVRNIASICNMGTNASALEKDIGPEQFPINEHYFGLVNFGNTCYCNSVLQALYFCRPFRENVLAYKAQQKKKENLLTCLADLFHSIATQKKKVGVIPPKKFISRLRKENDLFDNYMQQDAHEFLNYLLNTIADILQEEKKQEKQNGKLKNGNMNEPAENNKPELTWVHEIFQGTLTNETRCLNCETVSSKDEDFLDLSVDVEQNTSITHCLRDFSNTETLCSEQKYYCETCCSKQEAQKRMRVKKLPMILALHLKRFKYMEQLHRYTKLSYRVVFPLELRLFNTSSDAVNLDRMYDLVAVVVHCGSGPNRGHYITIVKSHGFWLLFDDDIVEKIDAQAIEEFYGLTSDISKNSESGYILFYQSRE
How it was run: as §1

[3] = biological target: T2, USP47 (UniProt Q96K76)
T2 sequence (whole entry): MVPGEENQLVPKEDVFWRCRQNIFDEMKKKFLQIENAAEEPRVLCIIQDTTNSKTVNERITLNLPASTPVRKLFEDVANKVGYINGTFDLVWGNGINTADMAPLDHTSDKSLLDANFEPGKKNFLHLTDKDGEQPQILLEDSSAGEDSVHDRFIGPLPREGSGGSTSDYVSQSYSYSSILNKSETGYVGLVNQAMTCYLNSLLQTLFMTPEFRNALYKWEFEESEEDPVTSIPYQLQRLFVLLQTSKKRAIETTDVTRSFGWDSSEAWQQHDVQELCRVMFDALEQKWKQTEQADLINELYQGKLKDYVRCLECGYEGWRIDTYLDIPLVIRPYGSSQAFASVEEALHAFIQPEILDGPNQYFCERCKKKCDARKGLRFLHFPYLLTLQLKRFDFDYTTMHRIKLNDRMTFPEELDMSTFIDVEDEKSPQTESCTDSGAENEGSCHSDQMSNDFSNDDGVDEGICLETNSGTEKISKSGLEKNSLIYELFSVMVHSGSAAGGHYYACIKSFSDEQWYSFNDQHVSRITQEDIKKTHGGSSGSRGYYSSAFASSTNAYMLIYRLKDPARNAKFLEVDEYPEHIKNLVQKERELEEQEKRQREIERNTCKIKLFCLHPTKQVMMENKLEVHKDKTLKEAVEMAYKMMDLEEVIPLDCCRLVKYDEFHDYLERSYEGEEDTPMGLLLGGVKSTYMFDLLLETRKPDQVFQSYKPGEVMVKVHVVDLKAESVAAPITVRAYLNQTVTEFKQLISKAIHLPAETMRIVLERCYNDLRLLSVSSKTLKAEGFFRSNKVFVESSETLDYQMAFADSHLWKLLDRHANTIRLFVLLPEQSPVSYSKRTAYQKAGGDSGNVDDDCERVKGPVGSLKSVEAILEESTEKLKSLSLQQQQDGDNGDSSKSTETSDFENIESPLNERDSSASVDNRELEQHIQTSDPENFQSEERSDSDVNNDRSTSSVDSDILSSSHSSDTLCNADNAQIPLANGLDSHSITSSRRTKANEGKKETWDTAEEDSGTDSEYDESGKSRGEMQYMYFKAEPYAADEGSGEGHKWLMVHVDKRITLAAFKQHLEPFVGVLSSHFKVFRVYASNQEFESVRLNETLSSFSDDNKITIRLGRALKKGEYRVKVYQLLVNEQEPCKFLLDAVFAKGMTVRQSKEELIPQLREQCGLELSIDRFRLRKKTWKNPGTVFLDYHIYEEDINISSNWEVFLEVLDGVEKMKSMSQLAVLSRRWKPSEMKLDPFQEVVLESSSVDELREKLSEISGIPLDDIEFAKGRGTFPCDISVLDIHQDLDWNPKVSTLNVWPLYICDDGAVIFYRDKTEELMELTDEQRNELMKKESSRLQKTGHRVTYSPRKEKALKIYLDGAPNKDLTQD
How it was run: as §1

[4] = biological target: T3, USP48 (UniProt Q86UV5)
T3 sequence (whole entry): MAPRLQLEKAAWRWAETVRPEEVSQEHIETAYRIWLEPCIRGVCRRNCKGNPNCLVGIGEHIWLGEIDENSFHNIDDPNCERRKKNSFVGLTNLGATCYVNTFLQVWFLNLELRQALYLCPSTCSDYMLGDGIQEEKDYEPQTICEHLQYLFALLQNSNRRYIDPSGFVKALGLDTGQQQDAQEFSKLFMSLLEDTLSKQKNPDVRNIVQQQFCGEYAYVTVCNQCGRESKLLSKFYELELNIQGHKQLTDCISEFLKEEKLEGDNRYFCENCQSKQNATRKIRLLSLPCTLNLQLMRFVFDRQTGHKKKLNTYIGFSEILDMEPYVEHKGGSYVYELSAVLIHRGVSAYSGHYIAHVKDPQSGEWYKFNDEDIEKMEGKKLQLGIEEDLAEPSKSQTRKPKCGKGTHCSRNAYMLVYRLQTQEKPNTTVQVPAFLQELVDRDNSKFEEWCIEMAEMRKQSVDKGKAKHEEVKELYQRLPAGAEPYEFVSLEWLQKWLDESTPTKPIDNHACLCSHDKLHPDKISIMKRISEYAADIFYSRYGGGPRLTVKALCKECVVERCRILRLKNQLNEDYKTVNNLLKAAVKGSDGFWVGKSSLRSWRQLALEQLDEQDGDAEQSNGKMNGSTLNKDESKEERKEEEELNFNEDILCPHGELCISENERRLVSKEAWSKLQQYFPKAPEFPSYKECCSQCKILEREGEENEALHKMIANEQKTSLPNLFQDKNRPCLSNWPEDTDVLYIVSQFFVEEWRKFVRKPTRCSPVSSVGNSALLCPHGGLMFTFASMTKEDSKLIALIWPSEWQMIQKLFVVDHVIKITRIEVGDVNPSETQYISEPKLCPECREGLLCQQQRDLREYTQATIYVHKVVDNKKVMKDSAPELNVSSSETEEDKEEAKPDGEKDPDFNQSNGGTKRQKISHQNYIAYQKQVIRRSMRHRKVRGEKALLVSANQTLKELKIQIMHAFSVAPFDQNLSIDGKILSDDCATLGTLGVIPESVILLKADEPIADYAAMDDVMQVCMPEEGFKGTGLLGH
How it was run: as §1

[5] = biological target: T4, USP5 (UniProt P45974)
T4 sequence (whole entry): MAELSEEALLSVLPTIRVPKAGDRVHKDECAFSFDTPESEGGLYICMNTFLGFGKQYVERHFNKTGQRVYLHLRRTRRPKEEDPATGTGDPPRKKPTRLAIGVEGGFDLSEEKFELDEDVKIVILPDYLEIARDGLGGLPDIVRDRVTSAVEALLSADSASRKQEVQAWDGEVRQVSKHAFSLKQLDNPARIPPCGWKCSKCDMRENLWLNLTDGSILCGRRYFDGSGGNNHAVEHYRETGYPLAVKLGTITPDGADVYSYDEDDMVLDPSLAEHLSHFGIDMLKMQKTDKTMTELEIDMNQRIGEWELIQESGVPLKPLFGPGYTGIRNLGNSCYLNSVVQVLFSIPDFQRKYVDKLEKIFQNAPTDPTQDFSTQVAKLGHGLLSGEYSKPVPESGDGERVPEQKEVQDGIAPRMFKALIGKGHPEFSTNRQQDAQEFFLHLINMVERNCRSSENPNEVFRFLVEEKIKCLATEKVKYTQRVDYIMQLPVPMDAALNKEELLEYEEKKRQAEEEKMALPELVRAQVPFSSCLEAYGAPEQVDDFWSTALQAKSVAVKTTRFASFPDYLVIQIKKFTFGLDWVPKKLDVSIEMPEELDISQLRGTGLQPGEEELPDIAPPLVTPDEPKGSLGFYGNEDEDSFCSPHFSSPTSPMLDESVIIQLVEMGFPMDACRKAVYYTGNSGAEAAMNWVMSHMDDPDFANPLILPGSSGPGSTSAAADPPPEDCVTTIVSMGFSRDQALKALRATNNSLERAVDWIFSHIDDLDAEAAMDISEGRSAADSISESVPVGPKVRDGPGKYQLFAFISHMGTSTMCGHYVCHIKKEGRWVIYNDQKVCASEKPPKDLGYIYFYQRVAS
How it was run: as §1

[6] = biological target: USP54 (UniProt Q70EL1)
How it was run: as §1

[7] = biological target: USP7 (UniProt Q93009)
Sequence of USP7 (Q93009 whole entry, looked up): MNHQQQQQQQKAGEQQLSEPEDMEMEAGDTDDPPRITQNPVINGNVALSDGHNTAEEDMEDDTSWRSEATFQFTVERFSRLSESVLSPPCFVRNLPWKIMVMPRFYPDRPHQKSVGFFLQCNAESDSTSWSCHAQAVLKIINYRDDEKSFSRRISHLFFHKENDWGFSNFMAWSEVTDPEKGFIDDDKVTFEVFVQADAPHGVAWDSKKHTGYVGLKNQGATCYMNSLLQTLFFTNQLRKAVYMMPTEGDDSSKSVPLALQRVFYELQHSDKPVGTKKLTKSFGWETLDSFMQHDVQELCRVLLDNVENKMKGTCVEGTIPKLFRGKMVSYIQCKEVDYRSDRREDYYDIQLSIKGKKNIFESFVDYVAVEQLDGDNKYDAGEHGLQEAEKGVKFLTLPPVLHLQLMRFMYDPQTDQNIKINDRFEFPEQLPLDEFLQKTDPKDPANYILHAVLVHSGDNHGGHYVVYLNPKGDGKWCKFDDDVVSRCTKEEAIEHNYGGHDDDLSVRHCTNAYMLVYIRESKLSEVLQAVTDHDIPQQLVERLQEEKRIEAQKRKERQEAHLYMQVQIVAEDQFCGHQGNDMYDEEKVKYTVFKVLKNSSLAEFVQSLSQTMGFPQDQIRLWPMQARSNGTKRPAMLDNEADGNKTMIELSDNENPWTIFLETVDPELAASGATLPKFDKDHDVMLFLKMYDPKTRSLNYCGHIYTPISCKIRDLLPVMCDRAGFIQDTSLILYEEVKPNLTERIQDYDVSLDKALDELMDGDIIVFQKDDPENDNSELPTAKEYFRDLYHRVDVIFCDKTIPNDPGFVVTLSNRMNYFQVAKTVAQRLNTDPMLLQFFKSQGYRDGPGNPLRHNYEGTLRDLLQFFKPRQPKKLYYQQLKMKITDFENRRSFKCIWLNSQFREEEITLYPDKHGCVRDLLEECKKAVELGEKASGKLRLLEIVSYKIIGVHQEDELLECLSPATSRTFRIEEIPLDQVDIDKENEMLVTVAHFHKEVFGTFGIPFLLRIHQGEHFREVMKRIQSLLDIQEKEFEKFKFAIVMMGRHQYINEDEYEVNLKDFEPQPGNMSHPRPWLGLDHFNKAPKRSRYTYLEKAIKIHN
How it was run: as §1

[8] = biological target: T5, USP8 (UniProt P40818)
T5 sequence (whole entry): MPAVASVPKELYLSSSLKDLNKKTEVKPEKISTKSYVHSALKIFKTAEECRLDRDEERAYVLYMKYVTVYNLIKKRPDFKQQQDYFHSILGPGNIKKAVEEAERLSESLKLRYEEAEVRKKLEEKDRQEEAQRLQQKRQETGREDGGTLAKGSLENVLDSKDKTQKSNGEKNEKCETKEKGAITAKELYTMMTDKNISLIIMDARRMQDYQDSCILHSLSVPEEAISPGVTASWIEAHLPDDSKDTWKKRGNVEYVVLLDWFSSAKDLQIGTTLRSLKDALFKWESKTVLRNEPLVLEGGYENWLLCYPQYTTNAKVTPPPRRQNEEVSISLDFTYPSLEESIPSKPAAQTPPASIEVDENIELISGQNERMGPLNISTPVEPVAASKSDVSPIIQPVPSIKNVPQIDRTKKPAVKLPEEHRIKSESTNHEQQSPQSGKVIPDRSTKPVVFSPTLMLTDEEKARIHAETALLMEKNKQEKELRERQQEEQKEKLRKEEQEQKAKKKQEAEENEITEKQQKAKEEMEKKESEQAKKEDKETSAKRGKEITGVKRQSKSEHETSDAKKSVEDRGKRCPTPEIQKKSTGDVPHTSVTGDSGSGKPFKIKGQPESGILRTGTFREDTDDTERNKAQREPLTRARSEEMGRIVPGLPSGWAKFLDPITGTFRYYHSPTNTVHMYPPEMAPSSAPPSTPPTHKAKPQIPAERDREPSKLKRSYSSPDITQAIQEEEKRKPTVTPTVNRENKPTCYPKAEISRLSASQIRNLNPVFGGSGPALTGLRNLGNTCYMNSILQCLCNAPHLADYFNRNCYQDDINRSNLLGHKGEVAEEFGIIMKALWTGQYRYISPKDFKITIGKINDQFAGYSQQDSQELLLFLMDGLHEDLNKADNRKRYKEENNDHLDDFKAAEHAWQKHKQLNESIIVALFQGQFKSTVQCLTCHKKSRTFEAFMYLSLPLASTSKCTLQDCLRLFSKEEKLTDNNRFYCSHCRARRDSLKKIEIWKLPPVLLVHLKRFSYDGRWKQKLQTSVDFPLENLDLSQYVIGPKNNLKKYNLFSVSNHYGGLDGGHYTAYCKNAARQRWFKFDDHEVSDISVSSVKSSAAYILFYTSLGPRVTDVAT
How it was run: as §1

[9] = biological target: USP9X (UniProt Q93008)
Sequence of USP9X (Q93008 whole entry): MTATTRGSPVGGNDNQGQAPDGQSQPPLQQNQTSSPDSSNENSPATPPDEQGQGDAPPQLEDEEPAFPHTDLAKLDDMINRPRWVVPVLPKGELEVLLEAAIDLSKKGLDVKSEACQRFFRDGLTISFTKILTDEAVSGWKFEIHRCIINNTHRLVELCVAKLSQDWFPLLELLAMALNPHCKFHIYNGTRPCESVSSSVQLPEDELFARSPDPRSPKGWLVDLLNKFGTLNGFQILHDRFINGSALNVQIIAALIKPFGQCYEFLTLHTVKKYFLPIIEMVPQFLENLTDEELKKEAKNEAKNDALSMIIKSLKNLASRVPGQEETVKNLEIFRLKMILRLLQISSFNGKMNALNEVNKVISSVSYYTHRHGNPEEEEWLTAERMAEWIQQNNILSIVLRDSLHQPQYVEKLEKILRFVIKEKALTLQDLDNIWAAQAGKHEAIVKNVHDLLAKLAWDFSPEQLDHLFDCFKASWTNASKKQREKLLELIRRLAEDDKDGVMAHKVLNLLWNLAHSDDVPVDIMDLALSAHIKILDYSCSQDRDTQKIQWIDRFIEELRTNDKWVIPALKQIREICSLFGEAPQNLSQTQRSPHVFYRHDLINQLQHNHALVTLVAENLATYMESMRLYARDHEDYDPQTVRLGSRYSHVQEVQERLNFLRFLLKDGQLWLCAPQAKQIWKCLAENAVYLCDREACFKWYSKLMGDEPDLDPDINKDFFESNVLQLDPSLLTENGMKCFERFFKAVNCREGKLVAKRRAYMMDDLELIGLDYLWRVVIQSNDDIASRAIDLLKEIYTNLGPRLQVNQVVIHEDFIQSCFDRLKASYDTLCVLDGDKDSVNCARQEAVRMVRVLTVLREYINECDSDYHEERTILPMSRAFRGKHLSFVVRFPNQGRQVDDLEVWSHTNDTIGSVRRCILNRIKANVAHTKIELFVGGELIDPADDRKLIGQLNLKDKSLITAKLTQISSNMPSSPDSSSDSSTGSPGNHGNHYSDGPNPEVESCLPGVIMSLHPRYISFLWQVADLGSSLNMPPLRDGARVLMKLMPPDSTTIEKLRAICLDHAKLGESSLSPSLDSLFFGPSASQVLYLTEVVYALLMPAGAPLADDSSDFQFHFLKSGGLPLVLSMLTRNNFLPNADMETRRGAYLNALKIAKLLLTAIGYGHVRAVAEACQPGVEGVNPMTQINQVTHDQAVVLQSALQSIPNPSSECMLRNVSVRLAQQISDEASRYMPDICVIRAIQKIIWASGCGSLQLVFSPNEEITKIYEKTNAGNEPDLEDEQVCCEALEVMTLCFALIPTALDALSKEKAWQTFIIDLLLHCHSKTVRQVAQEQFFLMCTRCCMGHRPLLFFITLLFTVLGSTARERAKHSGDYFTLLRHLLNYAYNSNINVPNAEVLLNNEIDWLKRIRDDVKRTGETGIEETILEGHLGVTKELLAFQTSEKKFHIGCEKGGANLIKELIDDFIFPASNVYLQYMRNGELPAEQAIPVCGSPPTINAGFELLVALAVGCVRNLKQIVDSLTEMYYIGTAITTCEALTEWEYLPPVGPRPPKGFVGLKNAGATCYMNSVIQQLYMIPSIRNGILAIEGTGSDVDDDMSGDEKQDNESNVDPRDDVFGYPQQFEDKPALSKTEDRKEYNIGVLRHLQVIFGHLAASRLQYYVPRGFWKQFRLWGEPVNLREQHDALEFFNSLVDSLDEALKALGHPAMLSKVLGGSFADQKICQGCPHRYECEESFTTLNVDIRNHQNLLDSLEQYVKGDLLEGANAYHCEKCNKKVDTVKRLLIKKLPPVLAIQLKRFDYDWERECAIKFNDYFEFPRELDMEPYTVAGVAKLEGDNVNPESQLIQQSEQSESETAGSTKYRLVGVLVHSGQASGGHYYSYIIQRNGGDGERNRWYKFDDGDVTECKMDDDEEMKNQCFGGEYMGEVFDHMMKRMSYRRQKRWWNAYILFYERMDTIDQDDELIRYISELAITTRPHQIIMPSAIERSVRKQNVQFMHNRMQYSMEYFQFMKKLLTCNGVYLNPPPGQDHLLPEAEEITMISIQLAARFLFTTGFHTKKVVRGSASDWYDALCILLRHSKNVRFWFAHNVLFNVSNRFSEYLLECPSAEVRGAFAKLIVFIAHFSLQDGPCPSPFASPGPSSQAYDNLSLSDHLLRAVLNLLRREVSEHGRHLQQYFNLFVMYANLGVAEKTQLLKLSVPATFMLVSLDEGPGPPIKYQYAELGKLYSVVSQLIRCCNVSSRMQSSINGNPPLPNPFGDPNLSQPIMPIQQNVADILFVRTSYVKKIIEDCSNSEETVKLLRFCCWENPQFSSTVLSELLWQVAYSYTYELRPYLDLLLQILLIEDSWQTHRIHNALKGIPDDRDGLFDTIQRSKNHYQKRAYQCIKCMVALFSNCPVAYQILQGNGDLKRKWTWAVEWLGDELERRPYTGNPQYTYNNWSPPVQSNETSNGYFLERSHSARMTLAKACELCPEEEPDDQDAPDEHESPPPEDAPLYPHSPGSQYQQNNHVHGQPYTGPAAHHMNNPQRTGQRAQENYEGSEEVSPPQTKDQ
How it was run: as §1

[10] = biological target: UniProt O00487
Sequence of UniProt O00487 (O00487 whole entry): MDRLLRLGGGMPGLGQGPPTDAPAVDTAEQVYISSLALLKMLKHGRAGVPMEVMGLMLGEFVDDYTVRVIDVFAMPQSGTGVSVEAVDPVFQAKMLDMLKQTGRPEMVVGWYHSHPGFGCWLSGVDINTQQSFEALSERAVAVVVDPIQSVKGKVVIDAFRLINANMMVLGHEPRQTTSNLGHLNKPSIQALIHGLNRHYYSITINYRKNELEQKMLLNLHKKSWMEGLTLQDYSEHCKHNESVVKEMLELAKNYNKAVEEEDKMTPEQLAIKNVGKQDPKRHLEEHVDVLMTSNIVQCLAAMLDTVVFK
How it was run: as §1

Measured: log2 ratio of Biotin-Ahx-Ub-VS probe labelling

Cc1ccc2nnc(CNC(=O)CCl)n2c1
inactive: [1] 0.336 | [2] -0.000756 | [3] 0.13 | [4] -0.0762 | [5] 0.114 | [6] 0.357 | [7] 0.0284 | [8] 0.28 | [9] 0.0675 | [10] -0.0931
